An excerpt weighted towards active compounds, which were near 10% of everything screened.
3T3 cytotox – kills NIH 3T3 cells; NIH 3T3 viability, CellTiter-Glo ATP luminescence, 48-72 h; Potency, µM (titrated, usually from 96.7 µM), for inactives: top-dose activity change, negative = cytotoxicity, actives largely listed as inhibitors; actives 4.3% (n = 94,000); AID 1345082; also: nearly all actives have a fitted effect of over 55% in size
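ATP-dependent luminescence (CellTiter-Glo) served as the viability signal for NIH 3T3 cells treated with compound for 48 or 72 hr at 37 °C.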
Luciferase inh – Photinus pyralis luciferase inhibition; P08659; AID 1347043; actives 2.5% (n = 76,000); purified P. pyralis luciferase, luminescence, biochemical; Potency, µM (highest dose often 115 µM), hits mostly inhibitors; also: nearly all actives have a fitted effect of over 65% in size
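Luminescence read by CCD imager after adding enzyme (10nM final) to wells holding compound, titrated in qHTS. Substrates 10uM each D-luciferin and ATP; buffer 50mM Tris acetate pH 7.5, 10mM Mg acetate, Tween-20, BSA.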
GPT2 inh – inhibitors of human GPT2 alanine aminotransferase. Q8TD30. Recombinant GPT2, coupled pyruvate oxidase/HRP Amplex Red fluorescence. Potency, µM (doses to about 57.7 µM), for inactives: top-dose activity change, negative = inhibition, most hits filed as inhibitors. actives 0.25% (n = 100,000). AID 1671188; also: nearly all actives have a fitted effect of over 60% in size
Target sequence (Q8TD30 whole entry, looked up): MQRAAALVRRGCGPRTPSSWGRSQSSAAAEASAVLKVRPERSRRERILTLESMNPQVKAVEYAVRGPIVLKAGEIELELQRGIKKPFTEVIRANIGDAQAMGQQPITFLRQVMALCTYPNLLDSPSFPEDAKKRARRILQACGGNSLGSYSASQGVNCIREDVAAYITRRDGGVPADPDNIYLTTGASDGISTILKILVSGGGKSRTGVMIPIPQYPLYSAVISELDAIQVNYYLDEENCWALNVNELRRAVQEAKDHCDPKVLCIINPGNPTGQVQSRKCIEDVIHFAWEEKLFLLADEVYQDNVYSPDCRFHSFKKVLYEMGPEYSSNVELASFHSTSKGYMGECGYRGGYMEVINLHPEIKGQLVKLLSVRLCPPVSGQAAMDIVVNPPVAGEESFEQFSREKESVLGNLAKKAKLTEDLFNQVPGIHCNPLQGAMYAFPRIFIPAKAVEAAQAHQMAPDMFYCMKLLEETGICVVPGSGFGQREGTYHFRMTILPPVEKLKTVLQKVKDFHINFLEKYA
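Inhibition is scored from Amplex Red fluorescence generated when pyruvate oxidase and HRP act on pyruvate released by GPT2. Reactions contain 10ng/uL enzyme, 250uM a-KG and 2mM L-alanine and run 30 min at room temperature.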
HEK293 tox – HEK 293 cell cytotoxicity; HEK 293 viability, ATP luminescence (CellTiter-Glo), 48-72 h; Potency, µM (highest dose often 115 µM), for the others: at the highest dose activity change, negative = cytotoxicity, most hits filed as inhibitors; actives 6.6% (n = 94,000); also: nearly all actives have a fitted effect of over 60% in size
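250 HEK 293 cells/well; compound by pintool; incubated 48 or 72 hr at 37 degree Celsius; CellTiter-Glo added, 10 min RT, luminescence imaged.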
NPR1 antag – blocks ANP-stimulated signaling of human Npr1 receptor. HEK293 hNpr1 GloSensor cGMP, ANP-stimulated luminescence. Potency, µM (series often up to 46.3 µM), for the others: top-dose activity change, negative = inhibition, actives largely listed as inhibitors. actives 1.6% (n = 76,000). AID 1347048; calls by dose curve; also: nearly all actives have a fitted effect of over 60% in size
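Compound pre-incubated 30 min at room temperature on GloSensor-loaded HEK293 cells stably carrying hNpr1 and the pGS-40F cGMP biosensor. Stimulation uses hNppA at 0.1 nM final; luminescence is taken at baseline and 20 min post-agonist.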
* hit, by the source's call; i = inactive; u = inconclusive; x = no result given; ! = a repeat was not active; [ ] = remark or other dose. Unless noted, calls follow the shape of the dose curve; as a rule, active = well fitted curve in the direction sought with a large enough effect; inconclusive = small, poorly fitted or top-dose-only effect, or another doubt; inactive = no such curve, though single readings can be large; an effect the other way counts as inactive or inconclusive. % is scaled to controls: 0 for no effect and ±100 for the full control effect; potency is read from the fitted curve at half-maximal effect.

SMILES | 3T3 cytotox | Luciferase inh | GPT2 inh | HEK293 tox | NPR1 antag
COCCNc1cc(-c2cccc(C(F)(F)F)c2)nc2c(C)noc12 | u | i | 4%[88.5 µM] | 89µM* | 0%[70.6 µM]
COc1cccc(C(=O)NC2CCCN(Cc3ccc(-c4cccc(OC)c4)cc3)C2)c1 (centres undefined) | 25µM* | x | i | 32µM* | x
Cc1cn2nc(C(=O)N3CCC(NC(=O)c4sccc4C)CC3)cc2c(=O)[nH]1 | -21% | i | i | -8% | 14%
O=C(c1cnccn1)N1CCC2(CC1)CC(N(Cc1ccccc1)C1CC1)CCO2 (centres undefined) | -27% | i | i | -25% | 9%
COC(C)(C)CCn1nc(Nc2c(C)cccc2C)c2cnc(Nc3ccc(OCCN4CCCC4)c(F)c3)nc21 | x | x | i | x | x
Cc1ccc(N2C(=S)N[C@H]3[C@@H](O)[C@H](O)C[C@@H](C(=O)NCc4cccs4)[C@H]32)cc1Cl | u | u | 1% | 79µM* | -2%
COc1cccc(C(=O)N2CCCC2C(=O)N2CCC(c3nc4ccncc4[nH]3)C2)c1 (centres undefined) | -2% | x | -24% | 5% | x
Cc1ccc(C2Cn3nnc(C(=O)N4CCN(C(=O)c5cccc(F)c5)CC4)c3CO2)cc1 (centres undefined) | -22% | i | i | u | -20%
COc1cccc(CN2CCCN(S(C)(=O)=O)C(c3ccccc3)CC(=O)NCC2)c1 (centres undefined) | -15% | i | 1% | -7% | 3%
COc1ccc(-c2cc(C[C@@H]3CC[C@@H]4OC(=O)NC[C@H]4O3)no2)cc1 | u | u | 4%[88.5 µM] | 100µM* | 3%[70.6 µM]
COc1ccc(Cl)cc1S(=O)(=O)N1CCC(c2c[nH]c3c(C)cccc23)CC1 | u | i | -8% | u | -14%
O=C(NC1CCCC1)C1CCN(Cc2ccccc2-c2ccccc2F)CC1 | -26% | x | -10% | -12% | x
C[S+](=O)([O-])c1ccc(-c2cc3c(ccn3Cc3ccncc3)c(N3CCOCC3)n2)cc1 | 6.3µM* | i | 5% | -16% | 1%
O=C(NCCC1CCN(C(=O)Nc2ccccc2)CC1)c1ccc(F)cc1 | -5% | u | -4% | 2% | -14%
O=C1NCc2ccccc2CC12CCCN(Cc1ccc(O)cc1O)C2 (centres undefined) | i | x | i | 2% | x
COc1cccc(-c2cccc(C(=O)N3CCCC3C(=O)NC3CCC3)c2)c1 (centres undefined) | -29% | x | 0% | -27% | x
COCc1nc(-c2ccc(OC3CN(C(=O)NCc4ccccc4)C3)cc2)no1 | -28% | i | i | u | u
COc1ccc(C(=O)N2CCC3(C2)C(=O)N(CCc2ccccc2)c2ccccc23)cc1 (centres undefined) | u | i | 3% | 40µM*! | u
Cc1cccc(C(=O)N2CCC(Cc3nc(-c4cnccn4)no3)CC2)c1 | -40% | i | i | -16% | -9%
Cn1c([C@H]2CCN(Cc3ccc(Cl)cc3)C2)nc2ccccc21 | 100µM* | i | i | u | u
CC(C)c1noc(-c2ccn3c(CNC(=O)c4cccc(N(C)C)c4)nnc3c2)n1 | u | 28µM* | i | u | -9%
O=C(COc1ccccc1)N1CCOc2ccc(CN3CCc4ccccc4C3)cc2C1 | u | i | i | 32µM* | u
Oc1cc(O)cc(/C=C/c2ccc(O)c(O)c2)c1 | x | x | 6.3µM* | x | x
COCC1CCN(S(=O)(=O)N2CCCCC2CCc2ccccc2)CC1 (centres undefined) | u | i | -14% | 45µM* | -22%
CNC(=O)[C@H]1CN(C(=O)OCc2ccccc2)[C@]2(C)C(=O)N(CCOC)c3ccccc3[C@H]12 | -22%[46.1 µM] | x | i | u | x
SMILES | 3T3 cytotox | Luciferase inh | GPT2 inh | HEK293 tox | NPR1 antag
O=C(NC1CCN(c2ccc3nnc(-c4ccccc4)n3n2)C1)c1cccc(C(F)(F)F)c1 (centres undefined) | u | x | x | -25% | x
O=C(Nc1cc(-c2ccccn2)nn1-c1ccccc1)c1ccccc1 | -17% | x | -9% | -15% | x
CCN(Cc1ccccc1)C(=O)CC1CCCN(c2cnn(CC3CC3)c(=O)c2)C1 (centres undefined) | u | i | 4% | u | 1%
COc1ccccc1Nc1ccnc(N2CCCC(C(=O)NCc3cccc(Cl)c3)C2)n1 (centres undefined) | 13µM* | x | i | u | x
CNC(=O)c1cccc(-c2cnc(Nc3cccc(C(F)(F)F)c3)c3c2CCO3)c1 | 40µM* | u | -7%[88.5 µM] | 63µM* | u
COc1ncccc1-c1cnc2[nH]cc(CC(=O)NC3CC3)c2c1 | 25µM* | i | -3%[88.5 µM] | u | -25%[70.6 µM]
CN(CC(=O)N1CCC(CCOc2ccc(F)cc2)C1)S(=O)(=O)c1ccc2c(c1)oc(=O)n2C (centres undefined) | u | i | i | 35µM* | u
CC(=O)NC1(C)CCN(Cc2ccc(-c3ccc4ccccc4c3)cc2)C1 (centres undefined) | 25µM* | u | 4%[88.5 µM] | 28µM* | 16µM*
CC(C)NC(=O)N1CC(CNC(=O)C2CC2)C2(CCCCC2)C1 (centres undefined) | -21% | x | i | -5% | x
CCCc1noc(-c2cn(C3CCN(C(=O)c4cccc(N(C)C)c4)CC3)nn2)n1 | -27% | i | i | -29% | -24%
Cc1ccc(-n2nc(C)c([C@@H]3C=C[C@@H](NCc4ccc(F)cc4)C3)c2C)cc1Cl | u | 45µM* | 0%[88.5 µM] | 32µM* | -30%[70.6 µM]
Cc1noc2c(-c3cccc(O)c3)cc(-c3ccccc3)nc12 | 28µM* | i | -4%[88.5 µM] | 50µM* | -2%[70.6 µM]
CC(C)C[C@@H]1N[C@H](C(=O)NCC2CC2)Cc2cn(Cc3ccccn3)c3cccc1c23 | 40µM* | i | i | 45µM* | -18%[70.6 µM]
COCc1nc(-c2ccc(OC3CN(C(=O)Cc4ccccc4)C3)cc2)no1 | u | i | -2% | u | -24%
CN(Cc1ccccc1)C(=O)C[C@@H]1CCNC[C@@H]1Cc1cc(CC2CCCCC2)on1 | 45µM* | i | -2%[88.5 µM] | 28µM* | u
Cc1ccccc1NC(=O)Cn1c(-c2cccc(Cl)c2)nc(C)c(CCO)c1=O | u | i | i | u | -3%
COc1ccc(Nc2ccnc(N3CCC(C(=O)N4CCC(c5ccccc5)CC4)CC3)n2)cc1 | 20µM* | x | i | 13µM* | x
CCc1nc2c(c(-c3ccc(Cl)cc3)n1)CCN(C(=O)c1ccc(C)cc1)CC2 | u | i | u | u | 0%
COc1ccccc1-c1nccc2c(=O)cc(N3CCOCC3)oc12 | 25µM* | i | u | u | 1%[70.6 µM]
CC(C)NC(=O)c1nc2cccnc2n(Cc2ccccc2)c1=O | -28%[138 µM] | x | -4%[88.5 µM] | u | x

Screens as filed in PubChem BioAssay.
